# Experimental data as given in PubChem BioAssay AID1053197 (The Scripps Research Institute Molecular Screening Center, 2014).
# Where “and” joins values, the source holds several entries; their conditions need not be identical. Equal entries are not always repeated. The whole screen tested about 370,000 compounds, of which about 2,600 (0.7%) were called active. The entries come from a sample that favours actives as a whole. Unmarked numbers belong to inactive results.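 The calls were made as follows: active = inhibition above a cutoff: mean of compounds within the control limits plus 3 SD of those (cut at about 17% in these data); inactive = the rest.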
# Target: Sialate O-acetylesterase (Homo sapiens) (UniProt Q9HAT2)
# Sequence (Q9HAT2 whole entry, looked up): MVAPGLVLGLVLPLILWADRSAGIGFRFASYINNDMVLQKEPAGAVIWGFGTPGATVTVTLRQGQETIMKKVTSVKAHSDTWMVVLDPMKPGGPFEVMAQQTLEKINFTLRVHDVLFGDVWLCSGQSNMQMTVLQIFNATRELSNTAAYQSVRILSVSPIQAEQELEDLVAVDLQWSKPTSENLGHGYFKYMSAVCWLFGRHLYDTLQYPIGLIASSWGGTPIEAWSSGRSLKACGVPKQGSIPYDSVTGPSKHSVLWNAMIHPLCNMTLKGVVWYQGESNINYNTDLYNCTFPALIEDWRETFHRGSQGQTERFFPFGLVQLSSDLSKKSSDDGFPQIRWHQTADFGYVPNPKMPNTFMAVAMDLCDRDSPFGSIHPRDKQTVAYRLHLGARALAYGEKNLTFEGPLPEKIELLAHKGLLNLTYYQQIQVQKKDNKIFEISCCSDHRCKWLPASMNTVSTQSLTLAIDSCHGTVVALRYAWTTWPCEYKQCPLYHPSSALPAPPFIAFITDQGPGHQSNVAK
# Test: blockers of sialate O-acetylesterase activity-probe labeling – biochemical, fluorescence polarization, FP-Rh probe, 1536-well HTS, primary screen (AID 1053197);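 also: 0% = plate median of compound wells and 100% = probe without SIAE protein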
# Details: SIAE FP-Rh probe binding, at 9.66 µM, active compounds read high
row,SMILES,inhibition
1,Cc1ccnc(-n2c(C)cc(/C=C3\C(=O)NC(=S)N(C)C3=O)c2C)c1,0.93%
2,O=S(=O)(c1ccccc1)N1CCC2CCNC2C1 (stereo not given),-2.28%
3,CO[C@H]([C@H](C)/C=C/N(C)C=O)[C@@H](C)C(=O)CC[C@H](C)[C@H](O)[C@H](C)[C@H]1OC(=O)/C=C/C(C)=C/[C@H](O)[C@H](OC)C[C@@H]2C=CC[C@@H](C[C@H](OC)[C@@]3(CO3)[C@@H](OC)C[C@@H](OC)[C@@H]1C)O2,9.94%
4,COC(=O)COc1cc(C)cc2oc(=O)c3c(c12)CCCC3,-2.75%
5,Cc1cccc(-n2c(O)c(/C=N/N3CCOCC3)c(=O)[nH]c2=S)c1,1.16%
6,CCOC(=O)C1(CCc2ccccc2)CCN(Cc2ccco2)CC1,2.93%
7,O=c1[nH]c(=S)n(C2CC2)c(O)c1/C=N/N1CCOCC1,-9.2%
8,c1cc2c(c(NC3=NCCCS3)c1)CCCC2,2.24%
9,CCN(CC)C(=O)c1ccc(NC(=O)c2sccc2-c2ccccc2)cc1,-4.91%
10,Cc1cc(C=C2C(=O)NC(=O)NC2=O)c(C)n1-c1ccncc1,17.8% (active)
11,COC(=O)C1=C(c2ccc(F)cc2OCc2ccccc2)C[C@@H]2CC[C@H]1N2C(=O)NCc1ccc2[nH]ccc2c1,-4.35%
12,Nc1ccc(C(=O)N/N=C2/CN3CCC2CC3)cc1,21.4% (active)
13,CN(C)C(=O)Oc1cc(OC(=O)N(C)C)cc(C(O)CNC(C)(C)C)c1 (stereo not given),-1.59% and 2.18%
14,Cc1cc(C(=O)OCC(=O)Nc2c(F)cccc2F)c(C)n1C1CC1,-0.24%
15,CC(C)c1ccc(-n2c(O)c(/C=N/N3CCOCC3)c(=O)[nH]c2=S)cc1,24.9% (active)
